The values below come from PubChem BioAssay AID1851 (National Center for Advancing Translational Sciences (NCATS), 2009).

The campaign covered roughly 16,000 compounds. About 5,100 (32%) were called active. Not shown: some 25% with an inconclusive outcome. The list shows a part of the results. Values without a mark were called inactive. The call rests on the fitted dose curve; in most records, active means well fitted curve in the direction sought with a large enough effect; inconclusive means small, poorly fitted or top-dose-only effect, or effect the other way; inactive means no such curve, though single readings can be large or run the other way.
On the % scale 0 is the no-effect control and ±100 the full control effect.

Cytochrome P450 3A4 (Homo sapiens), sequence (P08684 whole entry, looked up): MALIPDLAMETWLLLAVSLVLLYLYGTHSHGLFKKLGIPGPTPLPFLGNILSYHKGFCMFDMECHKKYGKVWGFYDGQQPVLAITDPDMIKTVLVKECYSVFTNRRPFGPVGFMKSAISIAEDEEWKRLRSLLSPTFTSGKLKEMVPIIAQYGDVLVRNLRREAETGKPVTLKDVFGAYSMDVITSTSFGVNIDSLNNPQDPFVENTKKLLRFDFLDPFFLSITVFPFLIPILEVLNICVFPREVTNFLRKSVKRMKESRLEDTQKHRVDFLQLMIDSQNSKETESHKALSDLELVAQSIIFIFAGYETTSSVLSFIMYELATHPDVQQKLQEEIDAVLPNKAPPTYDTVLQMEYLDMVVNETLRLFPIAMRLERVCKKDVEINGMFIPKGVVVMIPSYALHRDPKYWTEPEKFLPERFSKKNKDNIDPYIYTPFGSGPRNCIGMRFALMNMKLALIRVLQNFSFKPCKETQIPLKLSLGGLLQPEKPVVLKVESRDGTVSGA

This experiment addresses Cytochrome P450 3A4 (Homo sapiens) (UniProt P08684). Description: Cytochrome panel assay with activity outcomes. The note with it: recombinant CYP, pro-luciferin dealkylation, luminescence, p450-cyp3a4; series mostly up to 57.1 µM; activity, negative = inhibition: at the top concentration.
On to `O=C(O)NCC1CCCCC1` (tested in a mixture with another compound), for which the activity, negative = inhibition was -26.5% [at 11.4 µM]. What is called AC50 is the concentration giving half of the maximal activity seen. Regarding `COc1ccc(CNc2ccnc(-c3ccc(C(=O)N(C)C)cc3)n2)c(OC)c1`, the concentration at half-maximal activity (AC50) is 3.98 µM (active). For the compound `CCOC(=O)c1sc2nc3c(cc2c1N)COC(C(C)C)C3` (stereo not given), the “activity, negative = inhibition” value is 10.5%.

As to `COC(=O)c1c(-c2ccc3ccccc3c2)csc1NC(=O)Cc1ccc(OC)c(OC)c1`, the AC50 was 1.78 µM (active). With `COC(=O)N1CCC2(CCN(Cc3cc(C(F)(F)F)cc(C(F)(F)F)c3)CC2)CC1`, the “activity, negative = inhibition” value was -24.3%.

For the compound `CC(C)NC(=O)c1ccc2c(=O)n(Cc3ccco3)c(=S)[nH]c2c1`, the “activity, negative = inhibition” value was -26%. Same read-out and setting: as for `Cn1c(N)c(N=Nc2ccc(S(N)(=O)=O)cc2)c(=O)n(C)c1=O`, the figure is -14.9% [at 11.4 µM]. Turning to `C1CCc2c(nc3nnnn3c2NC2CCCC2)C1`, the “activity, negative = inhibition” value is -17.9%. Same read-out and setting: as for `CC(C)NC(=O)C1CC(=O)N(c2ccc(F)c(Cl)c2)C1` (stereo not given), the figure is 5.88% [at 2.29 µM].

Take `N/C(=N\c1nc2ccccc2o1)NC(=O)c1ccccc1F`: the “activity, negative = inhibition” value is -22.5%. As for `Nc1nc(-c2ccc3ccccc3c2)cc(-c2cc(-c3ccc4ccccc4c3)nc(N)n2)n1`, the activity, negative = inhibition was -3.3% [at 11.4 µM]. Still for that read-out and setting: the same measure for `COc1cc2c(cc1NC(=O)Nc1ccccc1)oc1ccccc12`: -27.3%. With `O=C(c1nn(Cc2ccccc2)c(=O)c2ccccc12)N1CCN(C/C=C/c2ccccc2)CC1`, the AC50 was 2.24 µM (active). As for `Cc1ccc(S(=O)(=O)N[C@@H](CCc2ccccc2)CC(=O)C(C)(C)C)cc1`, the AC50 is 1.58 µM (active). Regarding `CC(=O)OCCCN1c2ccccc2Nc2nnc(-c3ccccc3)cc21`, the AC50 was 12.6 µM (active).

For the compound `c1ccc(C[C@@H](Nc2cccnc2)c2ccccc2)cc1`, the AC50 was 3.16 µM (active). As for `O=C(NCCCN1CCCC1=O)c1ccc(CNS(=O)(=O)c2ccc(F)cc2)cc1`, the activity, negative = inhibition was -13.5% [at 11.4 µM]. With `CCCCCCCCC[n+]1cccc2c3ccccc3ccc21`, the AC50 entry is “inactive”.

As to `CC(=O)Nc1sc2c(c1C(N)=O)CCCC2`, the “activity, negative = inhibition” value was -27.9%. As to `Cc1ccc(-n2ccnc2SCC(=O)N(CC(C)C)C2CCS(=O)(=O)C2)c(C)c1` (stereo not given), the activity, negative = inhibition is -16.9% [at 2.29 µM].

With `CCC(=O)c1ccc(OCC(O)CN(CCc2ccccc2)Cc2ccccc2)cc1` (stereo not given), the “activity, negative = inhibition” value was -6.18%. On to `COc1cccc(/C=N/NC(=O)c2nc(-c3ccccc3)cc(-c3ccccc3)n2)c1`, for which the “activity, negative = inhibition” value was 11.4%.

For `COc1ccc(NC(=O)CC2C(=O)N(c3cccc(OC)c3)C(=O)N2C2CCCCC2)cc1` (stereo not given), the AC50 was 8.91 µM (active).

Turning to `CN1[C@H](CC(=O)c2ccccc2)CCC[C@H]1C[C@H](O)c1ccccc1`, the “activity, negative = inhibition” value was -6.77%.

Turning to `COc1ccc(CNc2ncnc3ccc(-c4ccc(N(C)C)cc4)cc23)c(OC)c1`, the AC50 is 3.98 µM (active). With `CCOCC(=O)Nc1cc(C(=O)Nc2ccccc2)ccc1Cl`, the activity, negative = inhibition is -4.26% [at 2.29 µM].

Take `NC(CSS(=O)(=O)O)=N[C@@H]1C[C@H]2CC[C@@H]1C2`: the activity, negative = inhibition was -19.6% [at 11.4 µM]. `O=C(CSc1nnc(CNc2ccccc2)o1)N1CCCc2ccccc21`: the half-maximal activity concentration (AC50) was 8.91 µM (active). Turning to `O=C(O)CCCSc1ccccc1`, the activity, negative = inhibition is 5.11% [at 11.4 µM]. Same read-out and setting: as for `O=C(CN(c1ccccc1)S(=O)(=O)c1ccccc1[N+](=O)[O-])NN=C1CCCCCCC1`, the figure is 14.3%. With `CC(C)C1NC(=S)N(Cc2ccccc2)C1=O` (stereo not given), the AC50 was 14.1 µM (active). Same read-out and setting: as for `COc1ccc(-c2ccc(/C=C3\C(=O)N(c4ccccc4)N=C3c3ccccc3)o2)c([N+](=O)[O-])c1`, the figure is 2 µM (active). For the compound `Cc1nc2sccn2c(=O)c1Cl`, the “activity, negative = inhibition” value is -1.16%. On to `Cc1ccc(-n2c(-c3cc(C)n(C)n3)n[nH]c2=S)cc1`, for which the AC50 is 14.1 µM (active).

In the case of `CO/N=C(\C(=O)N[C@@H]1C(=O)N2C(C(=O)[O-])=C(C[N+]3(C)CCCC3)CS[C@@H]12)c1csc(N)n1`, the activity, negative = inhibition is 24.4% [at 25.6 µM]. With `Cc1ccc(NC(=O)/C(=C\c2ccc([N+](=O)[O-])cc2)NC(=O)c2ccccc2)cc1`, the AC50 was 1.12 µM (active). For the compound `O=C(O)c1ccccc1C(=O)NCc1ccc(F)cc1`, the “activity, negative = inhibition” value is 12.7%.

Turning to `Cc1nc2ccccn2c1/C(O)=C1\C(=O)C(=O)N(CCCn2ccnc2)C1c1ccncc1` (stereo not given), the AC50 is 11.2 µM (active). For `Cc1cc(C)nc(SCC(=O)Nc2ccccc2[N+](=O)[O-])n1`, the “activity, negative = inhibition” value was -9.77%. `COc1ccccc1C(c1nnnn1C(C)(C)C)N1CCN(Cc2ccncc2)CC1` (stereo not given): the half-maximal activity concentration (AC50) was 3.16 µM (active).

On to `COc1ccc(-c2nn3cnnc3s2)cc1OC`, for which the AC50 is 14.1 µM (active). As to `Cc1sc(NC(=O)C2CCCCC2)c(C#N)c1-c1ccccc1`, the AC50 is 8.91 µM (active).

Regarding `COc1ccc2c(c1)Cc1cc(N=[N+]([O-])c3ccc4c(c3)Cc3cc(OC)ccc3-4)ccc1-2`, the AC50 was 5.01 µM (active).

On to `CCCC(=O)NCCc1c2n(c3ccc(OC)cc13)Cc1ccccc1-2`, for which the AC50 was 2.51 µM (active). On the same count and under the same terms, the same measure for `CCOC(=O)c1sc(=N)n(-c2ccc(OC)cc2)c1C`: 7.08 µM (active). As to `O=C(c1cnccn1)N1CCC2(CC1)CN(c1ccncc1)C2`, the “activity, negative = inhibition” value is -3.55%. With `O=C(Nc1ccc2c(c1)OCCO2)c1cccc2nc3ccccc3nc12`, the AC50 is 11.2 µM (active). Turning to `CCc1cc2c(nc1CC)CCN(CC/C(C)=N/O[C@@H](C)c1cn([C@@H]3COC[C@@H]3O)nn1)C2`, the “activity, negative = inhibition” value was -5.44% [at 11.4 µM]. Same read-out and setting: the same measure for `CCOC(=O)N/N=C/c1ccc(C)o1`: -15.3%. On to `NC(Cc1ccccc1)=NCC(=O)O`, for which the activity, negative = inhibition was -0.223% [at 11.4 µM]. For `O=C(CSc1nnc(SCc2cccc3ccccc23)s1)c1ccc2c(c1)OCO2`, the AC50 is 2.82 µM (active). As to `Cc1ccc(S(=O)(=O)CCc2nnc(NC(=O)COc3cccc(C)c3)s2)cc1`, the AC50 is 2.82 µM (active).

For the compound `CCCNC(=O)c1cc2c(C(F)(F)F)nn(C)c2s1`, the activity, negative = inhibition is 19.2% [at 2.29 µM].

On to `CC1CCN(CC[S-])CC1.O.O.[Cl][Pt]`, for which the activity, negative = inhibition was -1.49% [at 11.4 µM].

For the compound `COCCn1c(=O)c(-c2cccc(C#N)c2)nc2cnc(N3CCOCC3)nc21`, the “activity, negative = inhibition” value was -1.34%. Regarding `Cc1c(NC(=O)Nc2c(Cl)cccc2Cl)c(=O)n(-c2ccccc2)n1C`, the activity, negative = inhibition is 4.74% [at 11.4 µM]. The same measure, in the same setting: the same measure for `CCCCOc1ccc(OC(=O)c2cccnc2)cc1`: -18.3%.

Regarding `CC(C)CO/N=C1/C[C@@H](O)[C@@H](O)[C@@H]2[C@H]3C(=O)N(c4ccc(F)cc4F)C(=O)[C@@H]3CC[C@H]12`, the “activity, negative = inhibition” value was -8.15% [at 11.4 µM]. For the compound `COc1cc(Cn2cnnn2)ccc1O`, the “activity, negative = inhibition” value was -9.86%. Same read-out and setting: as for `Cc1cccc(NC(=O)CSc2nc(-c3ccccc3)c(C#N)c(=O)[nH]2)c1C`, the figure is 4.48% [at 0.457 µM]. Turning to `Cc1cc2nc3c(=O)[nH]c(=O)nc-3n(CC(O)C(O)C(O)CO)c2cc1C` (stereo not given), the activity, negative = inhibition is -18.2% [at 25.6 µM]. In the case of `Cn1c(CN2CCCC2)nc2cc(NC(=O)C3CCCCC3)ccc21`, the “activity, negative = inhibition” value is -14.1%.

Take `c1ccc(Nc2ncnc3ccc(-c4cccnc4)cc23)cc1`: the AC50 was 2.51 µM (active). The same measure, in the same setting: the same measure for `Cc1cc(NC(=O)Nc2ccc(N(C)C)cc2)c2cc(F)cc(F)c2n1`: 6.31 µM (active); for `CCCC[C@@H]1C[C@H]1C(NC(=O)c1cccs1)c1ccc(C(F)(F)F)cc1` (stereo not given in full): 3.16 µM (active). In the case of `c1c[nH]c(CN2CCN(Cc3ncc[nH]3)CC2)n1`, the activity, negative = inhibition is -22.2% [at 11.4 µM].

As for `Cc1ccc(-n2nc3c(c2NC(=O)c2cccs2)CSC3)cc1`, the half-maximal activity concentration (AC50) was 12.6 µM (active).

`O=C(CSCC(=O)OCn1nnc2ccccc2c1=O)Nc1ccc(Cl)cc1`: the concentration at half-maximal activity (AC50) was 22.4 µM (active).

As for `CCOC(=O)c1ccc(-c2ccc(CO)o2)cc1`, the activity, negative = inhibition is 1.82% [at 2.29 µM]. Turning to `Nc1ccc(N=Nc2ccc(-c3ccc(O)cc3)cc2)c2ccc(S(=O)(=O)O)cc12`, the activity, negative = inhibition is -11.1% [at 11.4 µM]. Turning to `COCCn1c(=O)c(-c2cc(F)cc(F)c2)nc2cnc(OC)nc21`, the AC50 is 15.8 µM (active). For `Cc1cc(=O)c2ccccc2[nH]1`, the “activity, negative = inhibition” value was 5.16%. For `COC(=O)c1sccc1NC(=O)c1cc(-c2cc(C)ccc2C)nc2ccccc12`, the concentration at half-maximal activity (AC50) was 4.47 µM (active). Still for that read-out and setting: the same measure for `Cc1noc(C)c1-c1nccc(NC2CC2)n1`: 2.51 µM (active). `O=C1CC(c2cccs2)c2cc3c(cc2N1)OCO3` (stereo not given): the half-maximal activity concentration (AC50) was 7.08 µM (active). For `CCn1c(=O)[nH]c2cc(Cl)c(Cl)cc21`, the AC50 is 12.6 µM (active). As for `COc1cc(C(=O)Nc2ccc(-c3nnc(-c4ccco4)o3)cc2)cc(OC)c1OC`, the AC50 was 7.08 µM (active). Take `Cc1cc(C)cc(-n2nnnc2SCC(=O)Nc2nc(-c3ccc(F)cc3)cs2)c1`: the concentration at half-maximal activity (AC50) is 1.58 µM (active). For `CCc1nc2c(c(SC)nn2-c2ccccc2)c(N)c1C(=O)OC`, the activity, negative = inhibition is -21.9% [at 11.4 µM].

On to `Nc1ccccc1S(N)(=O)=O`, for which the AC50 entry is “inactive”.

For `COc1ccc(O[C@H]2C=C[C@@H](c3ccccc3)O[C@H]2CO/N=C\C[C@@H]2C=C[C@H](OC(C)=O)[C@H](COC(C)=O)O2)cc1`, the AC50 is 3.98 µM (active). Turning to `CCCc1cc(=O)oc2cc(OCc3nn[nH]n3)ccc12`, the activity, negative = inhibition was -17.2% [at 2.29 µM]. Consider `Cc1nc2cccc([N+](=O)[O-])c2n1CCCN(C)C`, for which the activity, negative = inhibition is -0.756% [at 11.4 µM].

Take `O=C(O)/C(Cc1ccc([N+](=O)[O-])cc1)=N/O`: the activity, negative = inhibition is -11.6% [at 11.4 µM]. Same read-out and setting: as for `C[C@@H](c1ccccc1)N1C(=O)[C@@H]2[C@H]3C(=CC[C@H]2C1=O)C(=O)[C@H]1O[C@H]1[C@H]3O`, the figure is -19.9% [at 11.4 µM]. Turning to `Cc1cc2cc3c(C)cc(=O)oc3c(C)c2o1`, the half-maximal activity concentration (AC50) was 3.98 µM (active). For the compound `CCC(CC)C(=O)Nc1c2cnn(-c3ccccc3)c2nc(=O)n1-c1ccccc1`, the “activity, negative = inhibition” value is -11.9%. On to `CN(C)c1nc(-c2cccc(NS(C)(=O)=O)c2)nc2ccccc12`, for which the AC50 was 6.31 µM (active). Still for that read-out and setting: the same measure for `O=C(Nc1ncc(Cc2cc(Cl)ccc2Cl)s1)c1ccc([N+](=O)[O-])cc1`: 6.31 µM (active); for `CCc1nnc(NC(=O)CSc2nc(C3CCCCC3)nc3ccccc23)s1`: 2.51 µM (active).
